In PubChem BioAssay (NCI):
About 79,000 compounds went through this panel and 15% of them were active in at least one assay; those are over-represented in the sample as a whole. Calls of active or inactive are those of the source. Cut-off read from the data, not from the text of the source: active = growth inhibition above about 70%; inactive = the rest.

Legend:
[1] = NCI Yeast Anticancer Drug Screen. Data for the rad50 strain (AID 155);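 note: 0% = growth of vehicle-only cultures of the same strain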; details: S. cerevisiae rad50 strain growth inhibition; at 50.0 µM; stronger effect = higher value
In short: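 A DNA repair-deficient yeast mutant serves as the test organism; compound-induced growth inhibition is calculated against vehicle-treated cells.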

[2] = NCI Yeast Anticancer Drug Screen. Data for the mec2-1 strain (AID 157); details: S. cerevisiae mec2-1 strain, at 50.0 µM, stronger effect = higher value
In short: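 Cells of the genetically defined mec2-1 yeast strain are incubated with test compound. Inhibition of growth is calculated against vehicle-treated controls.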

[3] = NCI Yeast Anticancer Drug Screen. Data for the sgs1 mgt1 strain (AID 161);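 note: 0% = growth of cultures given vehicle only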; details: S. cerevisiae sgs1 mgt1 strain, at 50.0 µM, stronger effect = higher value
In short: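 Read-out: growth inhibition vs vehicle controls. Cells: mutant yeast strain deficient in DNA damage repair.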

[4] = NCI Yeast Anticancer Drug Screen. Data for the cln2 rad14 strain (AID 165);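 note: 0% = growth equal to vehicle treated cultures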; details: S. cerevisiae cln2 rad14 strain, at 50.0 µM, stronger effect = higher value
In short: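 The screen exposed genetically defined yeast (cln2 rad14) to test compounds and scored growth inhibition relative to vehicle-treated controls.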

[5] = NCI Yeast Anticancer Drug Screen. Data for the bub3 strain (AID 167); details: S. cerevisiae bub3 mutant strain, at 50.0 µM, stronger effect = higher value
In short: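 Inhibition values come from growth of compound-treated mutant yeast normalised to vehicle-treated controls.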

[6] = NCI Yeast Anticancer Drug Screen. Data for the mlh1 rad18 strain (AID 175); details: S. cerevisiae mlh1 rad18 strain growth inhibition; at 50.0 µM; stronger effect = higher value
In short: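 Compound-treated yeast growth, normalised to vehicle controls. Strain bears defined DNA repair mutations.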

Measured: growth inhibition

CN1CCN(c2c3c(nc4ccccc24)CCCC3)CC1
inactive: [1] -6.45% | [2] 2% | [3] -2.4% | [4] -40.2% | [5] -10.3% | [6] -22%

COc1ccc2nc3c(Cl)cccc3c(Cl)c2c1
active: [6] 81.5%
inactive: [1] 28.4% | [2] 38.5% | [3] 3.4% | [4] 4.6% | [5] 7.35%

O=C1CCCNn2c(nc3ncccc3c2=O)N1
inactive: [1] 17.3% | [2] 37% | [3] 9% | [4] -20.6% | [5] 10.1% | [6] -41.1%

CCCCCCCCCCCCCC1CCC(CC)N1 (configuration not stated)
active: [1] 92% | [2] 93.7% | [3] 92.2% | [4] 91.6% | [5] 91.8% | [6] 91.8%

COc1c(O)c2c(=O)cc3c4c5c(cc(=O)c6c(O)c(OC)c(CC(C)O)c(c(c1CC(C)O)c24)c65)OCO3 (configuration not stated)
active: [1] 74.5% | [2] 97.8% | [3] 76.3% | [6] 70.5%
inactive: [4] 37.5% | [5] 5.55%

CC(C)C(N)C(=O)Nc1nncs1 (configuration not stated)
inactive: [1] 11.6% | [2] -2.15% | [3] -8% | [4] -10.1% | [5] -33.6% | [6] -28.6%

C/C=C\C=C\C(=O)O
inactive: [1] -30.4% | [2] -17% | [3] -38.3% | [4] 4.3% | [5] -19.8% | [6] -31.9%

C[N+]1(C)C2CCC1CC(OC(=O)C(O)c1ccccc1)C2 (configuration not stated)
inactive: [1] -6.8% | [2] -54.4% | [3] -5.1% | [4] -4.85% | [5] -13.8% | [6] -4.8%

O=c1[nH]c(=O)n(C2CC(O)C(CO)O2)cc1OC/C=C/Cc1ccccc1 (configuration not stated)
inactive: [1] -22.1% | [2] -12.8% | [3] 0.95% | [4] 7.75% | [5] -10.4% | [6] -20.7%

FC(F)(F)c1ccc(C2ON=C(c3ccccc3)N2C23CC4CC(CC(C4)C2)C3)cc1 (configuration not stated)
inactive: [1] 17.1% | [2] 4.1% | [3] 25.1% | [4] -0.4% | [5] -7.5% | [6] 1.25%

Cc1cc(-c2ccc(Cl)cc2)c(C#N)c(=S)n1C1OC(CO)C(O)C(O)C1O (configuration not stated)
inactive: [1] -19.4% | [2] -11% | [3] -5.3% | [4] 2.8% | [5] -2.95% | [6] 2.8%

C=C(C)COc1ccc(C2OCC(CC)C(CCC)O2)cc1 (configuration not stated)
inactive: [1] -4.3% | [2] -10.6% | [3] -7.5% | [4] -45% | [5] 5% | [6] -9.25%

CCc1nc2c(c(=O)[nH]1)C(c1ccc(Cl)cc1)C(C)(C)O2 (configuration not stated)
inactive: [1] -1.2% | [2] -22.6% | [3] -17.4% | [4] 4.45% | [5] 1.1% | [6] -7.4%

CCOC(=O)C1CC(=O)C2/C(=C(\O)c3ccccc3)C=C([N+](=O)[O-])C1C2[N+](=O)[O-] (configuration not stated)
inactive: [1] 3% | [2] 3.65% | [3] -13.6% | [4] -1.25% | [5] 3.6% | [6] -1.2%

CCCCCCC(O)Cc1ccccc1 (configuration not stated)
inactive: [1] 5.95% | [2] 5.1% | [3] -5.5% | [4] -12.3% | [5] -24.9% | [6] 1.2%

O=C(NCCCCCCNC(=O)OCCSCCn1cc(C(=O)NC(=O)OCc2ccccc2)c(=O)[nH]c1=O)OCCSCCn1cc(C(=O)NC(=O)OCc2ccccc2)c(=O)[nH]c1=O
inactive: [1] -21.3% | [2] -23.6% | [3] 2.6% | [4] 2.55% | [5] 15.1% | [6] -9.95%

COc1ccc2nc3cc(Cl)ccc3c(C=O)c2c1
inactive: [1] -0.15% | [2] 7.65% | [3] 5.75% | [4] -35.8% | [5] -4.3% | [6] -2.25%

Clc1cccc(-c2nnc(-c3nn(-c4ccccc4)c4nc5ccccc5nc34)o2)c1
inactive: [1] -16.4% | [2] -31.3% | [3] -47.2% | [4] 6.1% | [5] -17.1% | [6] -10.8%

Fc1ccc(CN2COc3c(ccc4cccnc34)C2)c(F)c1
inactive: [1] 57.6% | [2] 43.6% | [3] 57.1% | [4] 29.6% | [5] 49% | [6] 52.2%

COc1cc(OC)c(N=Nc2c(N)nc(N)[nH]c2=O)cc1Cl
inactive: [1] 4.95% | [2] 14.6% | [3] 7.5% | [4] -12.1% | [5] 8.3% | [6] -1.4%

CCCCOC(=O)NC(Nc1ccc(S(=O)(=O)Nc2ccc(OC)nn2)cc1)(C(F)(F)F)C(F)(F)F
inactive: [1] -8.25% | [2] -1.5% | [3] -10.1% | [4] 5% | [5] -9.55% | [6] 2.95%

Cc1c(-c2ccccc2)c2ccccc2n1C
inactive: [1] 38.1% | [2] 8.55% | [3] 10.4% | [4] 20.3% | [5] 20.6% | [6] 22.5%

C/C(=N\NC(=O)c1ccncc1)c1cccc(F)c1
inactive: [1] -57% | [2] -20.9% | [3] -51.2% | [4] -48.7% | [5] -67.8% | [6] -38%

CN(C)N=Nc1c(F)cccc1F
inactive: [1] -5.85% | [2] -13.8% | [3] -28.6% | [4] 20.4% | [5] 8.9% | [6] 0.65%

Cn1c(N)cc(=O)n(C)c1=O
inactive: [1] 22.6% | [2] 3.95% | [3] 18% | [4] 0.1% | [5] 17.5% | [6] 27%

Nc1ncnc2c1cnn2Cc1ccccc1
inactive: [1] 4.9% | [2] -7.3% | [3] 4.65% | [4] -3.75% | [5] 21.2% | [6] 2.35%

O=C1OC2C(O)COC2(O)C1(O)Cc1c[nH]c2ccccc12 (configuration not stated)
inactive: [1] 14.1% | [2] -6.4% | [3] -5.45% | [4] 0.5% | [5] 3.35% | [6] -11.2%

COc1ccc(NC(=O)c2cccc([N+](=O)[O-])c2)cc1
inactive: [1] 8.1% | [2] 23.1% | [3] 24.6% | [4] 1.8% | [5] 4.1% | [6] 5.8%

O=S1(=O)C(Cl)=C(O)c2ccccc21
inactive: [1] 13.4% | [2] 6.5% | [3] -2.05% | [4] -22.6% | [5] -7.7% | [6] 11.4%

Cc1ccc(/C=c2\cc3oc(=O)c4cccc(c4-3)c2=O)cc1
inactive: [1] -5.3% | [2] 18.1% | [3] 58.6% | [4] 23.6% | [5] 44% | [6] 19.1%

Cc1cccc(Cl)c1NC(=O)c1ccc(C(=O)Nc2c(C)cccc2Cl)cc1
inactive: [1] -3% | [2] -17.1% | [3] 5.25% | [4] 4.05% | [5] 2.6% | [6] -12.1%

O=C1Cc2c(c3ccccc3c3ccccc23)C1
inactive: [1] 20.9% | [2] 7.5% | [3] -4.1% | [4] -41% | [5] 4% | [6] 20.9%

CC1/C(=N/O)CC(c2ccccc2)N(N=O)C1c1ccccc1 (configuration not stated)
inactive: [1] 62.8% | [2] 46.2% | [3] 57.5% | [4] 18.8% | [5] 13.6% | [6] 46%

Nc1c(O)cccc1C(=O)O
inactive: [1] -16.2% | [2] -9.9% | [3] -4.45% | [4] 3.95% | [5] 5.1% | [6] -28.7%

S=c1[nH]c2ccccc2n1CCc1ccncc1
inactive: [1] -6.8% | [2] -15.1% | [3] 22.2% | [4] -1.5% | [5] 1.05% | [6] 3.5%

C/C=C/C[P+](Cc1ccccc1)(c1ccccc1)c1ccccc1
inactive: [1] 59.6% | [2] 14.9% | [3] 26.2% | [4] -32.1% | [5] 24.6% | [6] 14.3%

CCN1CCC(CC(c2ccccc2)c2ccccc2)C1 (configuration not stated)
inactive: [1] 19.4% | [2] -6.75% | [3] 34.2% | [4] -4.95% | [5] 10.1% | [6] 7%

COc1ccc(Cc2cc(N=NC(N)=O)c(C)cc2O)cc1
inactive: [1] -7.35% | [2] -5.65% | [3] -2.55% | [4] 1.75% | [5] 3.5% | [6] 4.55%

O=C(Cl)c1cc(C(=O)Cl)cc(C(=O)Cl)c1
inactive: [1] -28.6% | [2] -51.2% | [3] -24.2% | [4] 7.15% | [5] -28.4% | [6] -28.6%

Cn1c2nc(=O)n(-c3ccccc3)c(=O)c-2nc2c1CCCC2
inactive: [1] -4.95% | [2] -10.7% | [3] 1.55% | [4] -6.45% | [5] 3.9% | [6] -60.7%

C[Si](C)(C)C#C[I+]c1ccccc1
inactive: [1] -27.6% | [2] -24.4% | [3] 12.7% | [4] 5.65% | [5] 8.95% | [6] -8.85%

COc1cccc(/C=C2\S/C(=N/Nc3nc(C)c(C)s3)NC2=O)c1O
inactive: [1] 7.7% | [2] 16.3% | [3] 20.8% | [4] 18% | [5] -8.65% | [6] 2.2%
